# System: Trichuris muris adult worms
# Assay: mean motility score (Paragon pixel variance) of adult worms (arbitrary units); higher = more motile worms, i.e. less anthelmintic effect; extreme values may be limits of the assay
# Conditions: 100 µM; 24 h
# Method in brief: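 Each drug was tested with three worms in three wells, run over three separate occasions and vehicle and positive controls included. The worms were single adult Trichuris muris from infected NOD SCID mice, held for 24 h at 37°C and 5% CO2 in 100 μL RPMI-1640 with antibiotics and drug at 100 μM (1% v/v DMSO) in 96-well plates. Motility score was derived by Paragon pixel-variance analysis of films from an automated phenotyping platform and averaged over replicate wells.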
row,Compound,mean motility score
1,CC(C)(F)C[C@H](N[C@@H](c1ccc(-c2ccc(S(C)(=O)=O)cc2)cc1)C(F)(F)F)C(=O)NC1(C#N)CC1 [odanacatib],3560
2,O=C(CCCN1CCC(O)(c2ccc(Cl)cc2)CC1)c1ccc(F)cc1 [haloperidol],2820
3,CCOc1cc(CC(=O)N[C@@H](CC(C)C)c2ccccc2N2CCCCC2)ccc1C(=O)O [repaglinide],268
4,CCOC(=O)C1=C(COCCN)NC(C)=C(C(=O)OC)C1c1ccccc1Cl (centres undefined) [amlodipine],8.67
5,CCCCC/C=C\C/C=C\C/C=C\CCCCC(=O)O [gamolenic acid],2970
6,CN1CCC(=C2c3ccccc3C=Cc3ccccc32)CC1 [cyproheptadine],417
7,Cc1ccc(Nc2nccc(N(C)c3ccc4c(C)n(C)nc4c3)n2)cc1S(N)(=O)=O [pazopanib],1830
8,COc1ccc(Cl)cc1C(=O)NCCc1ccc(S(=O)(=O)NC(=O)NC2CCCCC2)cc1 [glyburide],2300
9,CCCc1cc(O)nc(S)n1 [propylthiouracil],3720
10,COc1nc(C)nc(Cl)c1NC1=NCCN1 [moxonidine],3500
11,CCC1(c2ccccc2)C(=O)NCNC1=O [primidone],3160
12,C/C(=C\C(=O)OCCCCCCCCC(=O)O)C[C@@H]1OC[C@H](C[C@@H]2O[C@H]2[C@@H](C)[C@H](C)O)[C@@H](O)[C@H]1O [mupirocin],2520
13,O=C(c1ccc(F)cc1)C1CCN(CCn2c(=O)[nH]c3ccccc3c2=O)CC1 [ketanserin],3020
14,CCCc1nc2c(C)cc(-c3nc4ccccc4n3C)cc2n1Cc1ccc(-c2ccccc2C(=O)O)cc1 [telmisartan],1900
15,CO[C@H]1/C=C/O[C@@]2(C)Oc3c(C)c(O)c4c(O)c(c(/C=N/N5CCN(C)CC5)c(O)c4c3C2=O)NC(=O)/C(C)=C\C=C\[C@H](C)[C@H](O)[C@@H](C)[C@@H](O)[C@@H](C)[C@H](OC(C)=O)[C@@H]1C [rifampicin],1330
16,O=C(NCCO[N+](=O)[O-])c1cccnc1 [nicorandil],2790
17,CC[C@H](C)C(=O)O[C@H]1C[C@@H](C)C=C2C=C[C@H](C)[C@H](CC[C@@H]3C[C@@H](O)CC(=O)O3)[C@H]21 [lovastatin],96.7
18,CCn1nc(C(=O)O)c(=O)c2cc3c(cc21)OCO3 [cinoxacin],1110
19,Cc1nc2n(c(=O)c1CCN1CCC(c3noc4cc(F)ccc34)CC1)CCCC2 [risperidone],2130
20,COCCOC(=O)C1=C(C)NC(C)=C(C(=O)OC(C)C)C1c1cccc([N+](=O)[O-])c1 (centres undefined) [nimodipine],112
21,Cc1cc2c(s1)Nc1ccccc1N=C2N1CCN(C)CC1 [olanzapine],454
22,CCN(CC)CCOC(=O)c1ccc(N)cc1.Cl [procaine hydrochloride],3750
23,Cc1nc(O)c(C#N)cc1-c1ccncc1 [milrinone],4250
24,NC(CO)(CO)CO [tromethamine],2770

# Reference: the supplement of paper PMC10503962
